# Records with an inconclusive call do not appear. Active and inactive are the calls of the source. Unless noted, calls come from the whole dose curve; as a rule, active = well fitted curve in either direction with a large enough effect (not every such curve was filed as active); inconclusive = small, poorly fitted or top-dose-only effect, or another doubt; inactive = flat fitted curve, though single readings scatter.
# Tests used:
# [1] = AP1 Signaling Pathway (AID 357); settings: ME-180 AP-1-bla reporter, EGF-induced, beta-lactamase ratio, 5 h; at 7.69 µM (top of the series) unless noted;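 note: ME-180 reporter cells stimulated with EGF at its EC50 level; % is set by controls: 0 for no effect and ±100 for the full control effect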
# How it was run: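 Cells are seeded overnight, exposed to compound titrations and an EC50 level of EGF for 5 hours at 37 °C, then loaded with CCF4 dye for 2.5 hours. Beta-lactamase activity under the AP-1 element is read as a blue/green ratio.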
# [2] = biological target: Cytochrome P450 1A2 (Homo sapiens) (UniProt P05177); assay: p450-cyp1a2 (AID 410; calls by dose curve; note: potency is the fitted concentration of half-maximal effect;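 for activity change, negative = inhibition: -100% = full effect of reference inhibitor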); settings: recombinant CYP1A2, luciferin-ME demethylation, luminescence; series mostly up to 57 µM
# Cytochrome P450 1A2 (Homo sapiens), sequence (P05177 whole entry, looked up): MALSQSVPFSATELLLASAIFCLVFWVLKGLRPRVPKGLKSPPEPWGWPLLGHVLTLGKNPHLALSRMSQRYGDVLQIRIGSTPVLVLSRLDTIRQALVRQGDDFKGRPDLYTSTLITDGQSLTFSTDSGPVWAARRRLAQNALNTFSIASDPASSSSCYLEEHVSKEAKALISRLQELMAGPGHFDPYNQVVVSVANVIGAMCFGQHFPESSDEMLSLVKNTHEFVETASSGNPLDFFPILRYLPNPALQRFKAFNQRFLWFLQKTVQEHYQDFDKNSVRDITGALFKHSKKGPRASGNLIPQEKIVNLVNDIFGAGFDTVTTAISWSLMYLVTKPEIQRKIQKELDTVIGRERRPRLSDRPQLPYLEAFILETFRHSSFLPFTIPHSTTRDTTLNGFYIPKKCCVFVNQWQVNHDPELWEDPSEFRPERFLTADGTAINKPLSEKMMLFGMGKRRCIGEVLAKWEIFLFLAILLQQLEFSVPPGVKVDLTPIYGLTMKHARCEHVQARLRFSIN
# How it was run: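 O-Demethylation of luciferin 6' methyl ether by human CYP1A2 is monitored as luciferase luminescence. Substrate sits at Km (100uM); enzyme is 20nM. Values are scaled to 57 uM furafylline as maximal inhibition.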
# [3] = NFAT Signaling Pathway (AID 444); settings: Jurkat NFAT-bla M1, carbachol, beta-lactamase ratio, 5 h; at 7.69 µM (top of the series) unless noted;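 note: carbachol stimulus at about its EC50 of 1 µM final; % is set by controls: 0 for no effect and ±100 for the full control effect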
# How it was run: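 Read-out: CCF4 FRET ratio (460 nm/530 nm) after 1 h RT dye loading, used for %activity and AC50 from titration series. Cells: Jurkat NFAT-β-lactamase/M1 line, treated with compound plus 1 uM carbachol for 5 h, 37 °C.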
# [4] = Stat Signaling Pathway (AID 446); settings: ME-180 (cervical carcinoma) SIE beta-lactamase reporter, IL-6 stimulated, 5 h; at 7.69 µM (top of the series) unless noted;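 note: ME-180 cervical cancer cells given 40 pM IL-6 alongside compound; SIE-controlled beta-lactamase reporter measured as 460/530 nm FRET emission ratio; % is set by controls: 0 for no effect and ±100 for the full control effect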
# How it was run: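 FRET read-out (405 nm excitation, 460/530 nm emission) of a beta-lactamase reporter under a STAT-inducible element in ME-180 cervical carcinoma cells. Cells with compound receive 40 pM IL-6 for 5 h. Values are normalised to AC90 stimulation and AC90 JAK-inhibitor controls.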
# [5] = biological target: Glucocorticoid receptor (Homo sapiens) (UniProt P04150); assay: GR-EFC Redistribution (AID 451; calls by dose curve; note: potency is the fitted concentration of half-maximal effect); settings: CHO-K1 GR-EFC translocation, beta-gal luminescence, 2 h
# Glucocorticoid receptor (Homo sapiens), sequence (P04150 whole entry, looked up, the tested form may be a part): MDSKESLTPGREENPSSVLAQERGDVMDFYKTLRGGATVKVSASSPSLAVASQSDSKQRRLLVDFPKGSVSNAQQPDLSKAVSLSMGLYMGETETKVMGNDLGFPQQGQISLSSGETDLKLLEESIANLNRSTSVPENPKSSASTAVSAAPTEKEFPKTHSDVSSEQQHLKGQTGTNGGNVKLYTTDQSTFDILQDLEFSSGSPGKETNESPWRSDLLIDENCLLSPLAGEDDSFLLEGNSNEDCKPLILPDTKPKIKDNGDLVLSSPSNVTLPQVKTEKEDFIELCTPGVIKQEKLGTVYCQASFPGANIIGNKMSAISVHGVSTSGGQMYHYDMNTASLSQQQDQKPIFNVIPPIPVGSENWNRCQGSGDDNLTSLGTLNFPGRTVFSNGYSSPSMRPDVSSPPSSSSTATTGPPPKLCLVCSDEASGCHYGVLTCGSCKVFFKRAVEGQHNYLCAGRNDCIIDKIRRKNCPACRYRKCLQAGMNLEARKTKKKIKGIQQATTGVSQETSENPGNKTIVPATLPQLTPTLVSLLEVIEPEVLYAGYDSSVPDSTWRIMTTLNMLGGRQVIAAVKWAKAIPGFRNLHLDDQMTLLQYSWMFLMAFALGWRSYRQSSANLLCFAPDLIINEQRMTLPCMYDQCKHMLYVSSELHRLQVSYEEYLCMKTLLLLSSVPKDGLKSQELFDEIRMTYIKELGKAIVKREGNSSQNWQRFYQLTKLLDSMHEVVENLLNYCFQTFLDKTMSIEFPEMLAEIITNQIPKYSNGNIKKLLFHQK
# How it was run: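 Translocation of GR-ED fusion to nuclear EA restores b-gal, read by luminescence after 1 h room-temperature detection. Engineered CHO-K1 biosensor cells, 1,000/well, exposed 2 h at 37 C to titrations up to 46 uM final.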
# [6] = biological target: Mitogen-activated protein kinase 10 (Mus musculus) (UniProt Q61831); assay: JNK3 AlphaScreen Assay (AID 530); settings: JNK3 lysate, c-Jun phosphorylation; series mostly up to 57.1 µM;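 note: kinase came from lysate of stimulated human HepG2 cells; signal reports phosphorylation of biotinylated GST-cJun 1-79 at Ser73 with 10 µM ATP; % is set by controls: 0 for no effect and ±100 for the full control effect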
# How it was run: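 qHTS titrations with 15 min compound pre-incubation before adding ATP (10 uM final). Read-out: AlphaScreen of Ser73-phosphorylated biotin-GST-cJun using HepG2 lysate JNK3 activated by IL-1β and TNFα.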
# [7] = biological target: 3',5'-cyclic-AMP phosphodiesterase 4B (Homo sapiens) (UniProt Q07343); assay: qHTS Assay for Inhibitors of PDE-IV (AID 607; active = well fitted activation curve with a large enough effect in the main read-out, with a control signal flat, not every such curve was filed as active; note: % of control where 0% means no effect); settings: HEK293 ACTOne CNG channel cells, membrane potential fluorescence; series mostly up to 22.9 µM
# 3',5'-cyclic-AMP phosphodiesterase 4B (Homo sapiens), sequence (Q07343 whole entry, looked up): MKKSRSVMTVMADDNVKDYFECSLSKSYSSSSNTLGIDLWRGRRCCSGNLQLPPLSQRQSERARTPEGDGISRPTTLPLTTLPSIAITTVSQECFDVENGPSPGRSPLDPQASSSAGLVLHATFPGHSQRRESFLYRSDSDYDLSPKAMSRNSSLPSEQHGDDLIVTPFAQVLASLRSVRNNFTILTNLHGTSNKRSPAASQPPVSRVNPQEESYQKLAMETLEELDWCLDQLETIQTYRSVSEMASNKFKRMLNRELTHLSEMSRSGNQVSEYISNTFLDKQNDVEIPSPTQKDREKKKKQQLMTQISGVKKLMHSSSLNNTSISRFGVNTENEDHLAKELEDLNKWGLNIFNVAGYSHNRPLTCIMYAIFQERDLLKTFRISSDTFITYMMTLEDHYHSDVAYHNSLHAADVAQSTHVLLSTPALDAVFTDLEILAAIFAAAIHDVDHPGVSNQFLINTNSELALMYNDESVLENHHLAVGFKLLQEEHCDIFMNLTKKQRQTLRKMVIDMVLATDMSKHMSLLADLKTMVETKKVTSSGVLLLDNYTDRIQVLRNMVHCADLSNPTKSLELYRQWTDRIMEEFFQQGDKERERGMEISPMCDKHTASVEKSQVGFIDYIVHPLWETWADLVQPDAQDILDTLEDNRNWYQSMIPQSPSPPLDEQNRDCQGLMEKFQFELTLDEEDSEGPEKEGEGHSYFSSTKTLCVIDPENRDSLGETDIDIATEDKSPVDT
# How it was run: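 Cell-based read-out of cAMP via a modified cyclic nucleotide-gated channel and membrane potential dye (535/590 nm) in HEK293 cells expressing PDE4 endogenously. Compounds tested up to 22.9 uM final; 100 uM RO 20-1724 reference.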
# [8] = biological target: Cytochrome P450 3A4 (Homo sapiens) (UniProt P08684); assay: qHTS Assay for Activators of Cytochrome P450 3A4 (AID 885; active = well fitted curve in the direction sought with a large enough effect; an effect the other way counts as inactive or inconclusive; note: nearly all actives have a fitted effect of over 65% in size); settings: recombinant CYP3A4, Luciferin-PPXE luminescence, 60 min; series mostly up to 57.1 µM
# Cytochrome P450 3A4 (Homo sapiens), sequence (P08684 whole entry, looked up): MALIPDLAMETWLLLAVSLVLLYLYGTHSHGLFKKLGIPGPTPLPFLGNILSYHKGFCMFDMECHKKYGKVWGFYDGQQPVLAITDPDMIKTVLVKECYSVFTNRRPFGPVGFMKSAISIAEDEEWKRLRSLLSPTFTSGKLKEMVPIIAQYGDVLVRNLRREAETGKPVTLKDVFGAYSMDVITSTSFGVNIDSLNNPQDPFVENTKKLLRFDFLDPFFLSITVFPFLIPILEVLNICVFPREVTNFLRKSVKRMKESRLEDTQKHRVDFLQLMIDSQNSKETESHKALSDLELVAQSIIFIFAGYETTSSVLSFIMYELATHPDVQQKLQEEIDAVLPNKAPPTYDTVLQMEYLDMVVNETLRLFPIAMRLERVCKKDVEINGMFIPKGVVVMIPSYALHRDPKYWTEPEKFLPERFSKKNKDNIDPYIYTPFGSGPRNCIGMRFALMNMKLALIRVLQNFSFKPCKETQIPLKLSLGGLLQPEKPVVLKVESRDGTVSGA
# How it was run: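 Luminescent readout of luciferin formed from 25 uM Luciferin-PPXE (KM level) by 20 nM CYP3A4 in 200 mM KPO4, with 60 min NADPH-driven reaction at room temperature after 10 min compound exposure. Ketoconazole (57 uM) defined 100% inhibition.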
# [9] = qHTS Assay for Lipid Storage Modulators (AID 1519; calls by dose curve); settings: Drosophila S3 cells, BODIPY lipid droplet/cell ratio, laser cytometry, cells loaded with oleic acid; for activity change, negative = inhibition: at 57.5 µM (top of the series)
# How it was run: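 Cells seeded at 5,000 per well were treated with compounds over a concentration series and loaded with oleic acid (400 uM, as added). Lipid droplet fluorescence (488 nm excitation, 500-530 nm channel) was read by laser-scanning cytometry and normalized to 20 uM Triacsin C.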
# [10] = Primary qHTS for small molecule stabilizers of the endoplasmic reticulum resident proteome: Secreted ER Calcium Modulated Protein (SERCaMP) assay (AID 1508630; active = well fitted curve in the direction sought with a large enough effect; an effect the other way counts as inactive or inconclusive; note: % is set by controls: 0 for no effect and ±100 for the full control effect); settings: SH-SY5Y GLuc-SERCaMP (Gaussia luciferase released on ER calcium loss) secretion, thapsigargin, luminescence; series mostly up to 38.4 µM
# How it was run: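 The SH-SY5Y reporter protocol was run at 3 concentrations up to 38.3 uM (primary) or 11 concentrations (follow-up): 16 h compound, 100 nM thapsigargin for 4 h, then extracellular luciferase luminescence.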
# [11] = biological target: Glucocorticoid receptor (Homo sapiens) (UniProt P04150); assay: GR-GFP Redistribution (AID 450;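 active = compounds whose dose series gives a full or clear partial fitted curve of increased nuclear translocation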; note: potency is the fitted concentration of half-maximal effect); settings: U2OS GR-GFP nuclear translocation, laser cytometry, 2 h
# [12] = Confirmation and Secondary Assay for Modulators of Hemoglobin Beta Chain Splicing at IVS2 654 locus (AID 910; active = well fitted curve in the direction sought with a large enough effect; an effect the other way counts as inactive or inconclusive;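 note: HeLa cells stably carrying EGFP split by mutant beta-globin IVS2-654 intron; per-well total GFP intensity by laser scanning cytometry after 2-day treatment; % of control where 0% means no effect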); settings: HeLa EGFP-654 splicing reporter, GFP fluorescence, 48 h; series mostly up to 38.3 µM
# How it was run: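 Readout: per-well total peak green fluorescence (488 nm ex, 500–520 nm em) from objects 5–250 µm, reflecting correct splicing of an EGFP-654 reporter. Compounds were applied for 2 days at 37 °C to overnight-plated HeLa EGFP-654 cells; controls were DMSO and 500 nM IVS2-654 PNA.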
# [13] = Confirmation and Secondary Assay for Modulators of Hemoglobin Beta Chain Splicing at IVS2 705 locus (AID 930; active = well fitted curve in the direction sought with a large enough effect; an effect the other way counts as inactive or inconclusive;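 note: HeLa cells stably expressing the EGFP-705 splicing reporter; GFP fluorescence per well restored by corrected splicing of the IVS2-705 intron in EGFP; % of control where 0% means no effect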); settings: HeLa EGFP-705 splicing reporter, GFP fluorescence, 48 h; series mostly up to 38.3 µM
# How it was run: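 First, HeLa EGFP-705 cells are seeded at 500/well in Optimem with 2% FCS and left overnight. Next, compound or DMSO is added for 2 days. Finally wells are laser-scanned and total peak GFP intensity scored.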
# [14] = biological target: Lysosomal acid glucosylceramidase (Homo sapiens) (UniProt P04062); assay: Glucocerebrosidase-p2 (AID 348; in the data active = potency below about 10 µM; note: potency is the fitted concentration of half-maximal effect); settings: purified GBA, blue fluorogenic substrate, 40 min
# Lysosomal acid glucosylceramidase (Homo sapiens), sequence (P04062 whole entry, looked up): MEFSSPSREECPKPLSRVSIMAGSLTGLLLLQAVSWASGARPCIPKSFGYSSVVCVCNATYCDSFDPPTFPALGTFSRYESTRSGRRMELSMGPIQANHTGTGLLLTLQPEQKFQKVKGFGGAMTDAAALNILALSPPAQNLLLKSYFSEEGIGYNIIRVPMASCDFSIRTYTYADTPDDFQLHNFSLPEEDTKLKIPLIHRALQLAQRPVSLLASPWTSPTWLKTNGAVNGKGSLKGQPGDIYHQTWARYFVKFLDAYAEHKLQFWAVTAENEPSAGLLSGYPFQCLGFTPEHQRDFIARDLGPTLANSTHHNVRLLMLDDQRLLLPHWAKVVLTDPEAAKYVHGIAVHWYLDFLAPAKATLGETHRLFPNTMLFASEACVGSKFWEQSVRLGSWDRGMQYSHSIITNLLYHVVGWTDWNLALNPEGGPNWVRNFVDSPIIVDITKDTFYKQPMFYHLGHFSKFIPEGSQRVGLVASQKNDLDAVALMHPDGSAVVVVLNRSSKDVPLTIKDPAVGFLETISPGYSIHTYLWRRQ
# How it was run: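 Normal human glucocerebrosidase (0.2 nM) with blue fluorogenic substrate (80 uM final) in citrate/phosphate pH 5.9 with 10mM sodium taurocholate, 0.01% tween-20; 40 min RT, NaOH/glycine stop; fluorescence Ex 365/Em 440; AC50 from a titration from 0.6 nM upwards.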
# [15] = biological target: Dual specificity protein kinase CLK4 (Homo sapiens) (UniProt Q9HAZ1); assay: qHTS Assay for Inhibitors of CDC-like Kinase 4 (ADP-FP Assay) (AID 1795; active = well fitted curve in the direction sought with a large enough effect; an effect the other way counts as inactive or inconclusive;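 note: recombinant human CLK4 phosphorylating RS repeat peptide at 1 µM ATP; % is set by controls: 0 for no effect and ±100 for the full control effect; nearly all actives have a fitted effect of over 60% in size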); settings: Transcreener ADP fluorescence polarization; series mostly up to 50 µM
# Dual specificity protein kinase CLK4 (Homo sapiens), sequence (Q9HAZ1 whole entry, looked up): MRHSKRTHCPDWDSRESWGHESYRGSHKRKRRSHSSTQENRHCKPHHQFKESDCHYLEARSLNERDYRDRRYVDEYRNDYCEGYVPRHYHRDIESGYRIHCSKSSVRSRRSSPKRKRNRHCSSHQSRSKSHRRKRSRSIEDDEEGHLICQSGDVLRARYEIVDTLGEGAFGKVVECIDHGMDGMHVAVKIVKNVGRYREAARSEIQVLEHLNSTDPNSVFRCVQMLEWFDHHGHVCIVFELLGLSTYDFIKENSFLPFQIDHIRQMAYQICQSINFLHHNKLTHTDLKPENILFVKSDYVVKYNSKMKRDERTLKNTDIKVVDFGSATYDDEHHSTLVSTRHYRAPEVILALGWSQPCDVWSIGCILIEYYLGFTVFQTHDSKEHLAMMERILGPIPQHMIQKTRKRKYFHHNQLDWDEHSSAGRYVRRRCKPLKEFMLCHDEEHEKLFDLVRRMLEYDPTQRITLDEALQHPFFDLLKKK
# How it was run: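 Recombinant Clk4 (6.25 nM) phosphorylated 100 uM RS repeat peptide with 1 uM ATP in 25 mM Tris pH 7.5, 10 mM MgCl2, 0.5 mM EGTA, 2.5 mM DTT, 0.01% Triton X-100 for 1 h. ADP was detected by Transcreener ADP2 competitive fluorescence polarization after 30 min at room temperature.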
# [16] = biological target: Ubiquitin carboxyl-terminal hydrolase 1 (Homo sapiens) (UniProt O94782); assay: Inhibitors of USP1/UAF1: Pilot qHTS (AID 504865; active = well fitted curve in the direction sought with a large enough effect; an effect the other way counts as inactive or inconclusive;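 note: rhodamine fluorescence freed from ubiquitin-rhodamine substrate followed over time; top concentration of the series differs between compounds; % is set by controls: 0 for no effect and ±100 for the full control effect; nearly all actives have a fitted effect of over 35% in size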); settings: purified USP1/UAF1, Ub-rhodamine cleavage fluorescence; series mostly up to 54.9 µM
# Ubiquitin carboxyl-terminal hydrolase 1 (Homo sapiens), sequence (O94782 whole entry, looked up): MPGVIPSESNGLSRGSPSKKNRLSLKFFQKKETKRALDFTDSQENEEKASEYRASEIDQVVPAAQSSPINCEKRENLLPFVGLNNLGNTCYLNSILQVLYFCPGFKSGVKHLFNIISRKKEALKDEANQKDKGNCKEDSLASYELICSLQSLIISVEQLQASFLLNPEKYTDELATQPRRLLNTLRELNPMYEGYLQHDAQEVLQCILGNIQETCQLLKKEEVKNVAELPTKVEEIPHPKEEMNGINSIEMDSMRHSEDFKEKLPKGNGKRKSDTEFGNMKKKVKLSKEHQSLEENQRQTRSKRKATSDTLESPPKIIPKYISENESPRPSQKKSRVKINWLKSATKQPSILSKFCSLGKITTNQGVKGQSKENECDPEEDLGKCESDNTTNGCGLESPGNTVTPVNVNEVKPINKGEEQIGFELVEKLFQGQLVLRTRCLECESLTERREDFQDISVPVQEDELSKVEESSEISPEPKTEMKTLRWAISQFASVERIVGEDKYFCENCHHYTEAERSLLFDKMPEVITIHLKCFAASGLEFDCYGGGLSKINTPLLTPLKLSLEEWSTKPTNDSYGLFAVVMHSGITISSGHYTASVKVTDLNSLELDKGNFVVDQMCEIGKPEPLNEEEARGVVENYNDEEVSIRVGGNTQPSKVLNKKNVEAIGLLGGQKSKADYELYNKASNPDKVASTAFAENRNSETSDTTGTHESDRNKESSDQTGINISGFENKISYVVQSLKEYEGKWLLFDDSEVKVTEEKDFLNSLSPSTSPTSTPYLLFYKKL
# How it was run: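 USP1/UAF1 complex at 1 nM preincubated 15 min at room temperature with compound, then Ub-Rho substrate added at 150 nM final. Fluorescence (480/540 nm) read kinetically in 50 mM HEPES pH 7.8, 0.5 mM EDTA, 1 mM TCEP, 0.1 mg/ml BSA, 0.01% Tween-20.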
# [17] = biological target: Cytochrome P450 2D6 (Homo sapiens) (UniProt P10635); assay: qHTS Assay for Inhibitors and Substrates of Cytochrome P450 2D6 (AID 891; active = well fitted curve in the direction sought with a large enough effect; an effect the other way counts as inactive or inconclusive; note: potency is the fitted concentration of half-maximal effect; nearly all actives have a fitted effect of over 60% in size); settings: recombinant CYP2D6, luciferin-ME EGE luminescence; series mostly up to 57.1 µM
# Cytochrome P450 2D6 (Homo sapiens), sequence (P10635 whole entry, looked up): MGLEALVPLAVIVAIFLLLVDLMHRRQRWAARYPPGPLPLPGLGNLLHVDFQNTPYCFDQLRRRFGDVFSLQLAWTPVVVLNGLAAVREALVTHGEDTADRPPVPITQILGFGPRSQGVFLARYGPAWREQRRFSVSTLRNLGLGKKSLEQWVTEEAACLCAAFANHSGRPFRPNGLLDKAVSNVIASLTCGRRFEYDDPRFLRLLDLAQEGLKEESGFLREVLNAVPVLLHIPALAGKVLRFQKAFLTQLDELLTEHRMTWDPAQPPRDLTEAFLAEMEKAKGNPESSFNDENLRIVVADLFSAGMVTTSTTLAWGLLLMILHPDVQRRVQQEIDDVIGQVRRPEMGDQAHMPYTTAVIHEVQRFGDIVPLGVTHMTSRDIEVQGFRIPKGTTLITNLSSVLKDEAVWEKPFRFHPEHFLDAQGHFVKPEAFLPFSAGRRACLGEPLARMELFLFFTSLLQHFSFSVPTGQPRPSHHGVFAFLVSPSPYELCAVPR
# How it was run: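 Luminescent read-out of luciferin formed by 5 nM human CYP2D6 demethylating 30 uM Luciferin-ME EGE (Km level) over 60 min at room temperature after NADPH regeneration addition. Data normalized to full inhibition by 1.43 uM quinidine.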
# [18] = biological target: Dual specificity protein kinase CLK4 (Homo sapiens) (UniProt Q9HAZ1); assay: qHTS Assay for Inhibitors of CDC-like Kinase 4 (Kinase-Glo Assay) (AID 1770; active = well fitted curve in the direction sought with a large enough effect; an effect the other way counts as inactive or inconclusive; note: % is set by controls: 0 for no effect and ±100 for the full control effect; nearly all actives have a fitted effect of over 65% in size); settings: recombinant Clk4, Kinase-Glo ATP depletion luminescence; series mostly up to 66.7 µM
# How it was run: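 25 nM Clk4 with 100 uM RS repeat peptide and 1 uM ATP (final) in Tris pH7.5, 10 mM MgCl2, 4.5 h at room temperature. Remaining ATP measured by Kinase-Glo luciferase luminescence.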
# [19] = measured here: cell count channel max response
# [20] = measured here: lipid channel max response
SMILES,"activity change, negative = inhibition [1]",Potency [2],"activity change, negative = inhibition [3]","activity, negative = inhibition [4]",Potency [5],outcome [6],Potency [7],Potency [8],"activity change, negative = inhibition [9]","max response [9, 19]","max response [9, 20]",Potency [10],Potency [11],outcome [12],outcome [13],Potency [14],Potency [15],Potency [16],Potency [17],Potency [18]
COc1ccc(C(=O)N2CCC[C@@]3(CCN(Cc4ccc(C#N)cc4)C3)C2)cc1,-1.6% (inactive),inactive,-4.67% (inactive),3.73% (inactive),> 46 µM (inactive),inactive,inactive,inactive,3.64% (inactive),10.2%,17.8%,inactive,,,,,,,,
COc1ccccc1CNc1ncncc1-c1ccoc1,-6.36% (inactive),1.26 µM (active),-22.1% (inactive),-4.03% (inactive),> 46 µM (inactive),inactive,,inactive,9.08% (inactive),-3.49%,5.8%,inactive,> 46 µM (inactive),inactive,inactive,,,,,
COc1ccc(Oc2ncc3ncc(=O)n(C)c3n2)cc1,-12.2% (inactive),3.98 µM (active),-6.92% (inactive),-7.6% (inactive),> 46 µM (inactive),inactive,inactive,inactive,,,,inactive,> 9.22 µM (inactive),,,> 11.4 µM (inactive),inactive,inactive,,
Cn1cccc1C(=O)N1CCC2(CC1)CN(C(=O)Nc1ccccc1)C2,-4.26% (inactive),inactive,8.61% (inactive),-5.03% (inactive),> 46 µM (inactive),inactive,inactive,,5.97% (inactive),8.17%,14.5%,inactive,,,,,,,,
O=C(Nc1cccc(F)c1)N1CCC2(CC1)CCN(C(=O)c1csnn1)CC2,-8.39% (inactive),inactive,26.3% (inactive),-9.77% (inactive),> 46 µM (inactive),inactive,inactive,,5.59% (inactive),12.6%,21.6%,inactive,,,,,,,,
O=C(c1ccncc1)N1CCC2(CC1)CCN(C(c1ccccc1)c1ccccc1)CC2,-0.963% (inactive),12.6 µM (active),-18.3% (inactive),5% (inactive),> 46 µM (inactive),inactive,inactive,,2.53% (inactive),0.243%,4.49%,inactive,,,,,,,3.16 µM (active),
COc1ncc2nc(-c3cc(F)cc(F)c3)c(=O)n(C)c2n1,-19.2% (inactive),2 µM (active),-1.78% (inactive),-3.71% (inactive),> 46 µM (inactive),inactive,inactive,,,,,inactive,> 9.22 µM (inactive),,,> 11.4 µM (inactive),inactive,inactive,,inactive
